Abeta rescue: compounds reversing amyloid beta toxicity in yeast; yeast expressing A-beta42, growth rescue, OD600, 48 h; response scale: 0% DMSO, 100% iron-clioquinol control; Potency, µM (doses to about 46.1 µM), actives largely listed as activators; 410,000 compounds, 0.063% hits; AID 1347071; also: nearly all actives have a fitted effect of over 55% in size
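Growth rescue measured by 600 nm absorbance after 48 h yeast culture at 30 C with compound. Values normalized between DMSO and an equimolar ferric chloride plus clioquinol control.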
aSyn rescue: inhibitors of alpha-synuclein toxicity in yeast; AID 652106; 370,000 compounds, 0.14% hits; Potency, µM (highest dose often 46.1 µM), for inactives: at the highest dose growth rescue (activation), hits mostly activators; Yeast expressing alpha-synuclein, growth rescue, BacTiter-Glo, 24 h; also: % of control where 0% means no effect; nearly all actives have a fitted effect of over 65% in size
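Readout is rescue of growth in alpha-synuclein-expressing yeast, so inhibitors of toxicity appear as activators. Growth after 24 hr at 30 deg C in galactose medium is quantified by luminescence.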
FUS yeast rescue: rescues growth of FUS-expressing yeast; 390,000 compounds, 0.24% hits; S. cerevisiae FUS-expressing, growth rescue, OD600, 24 h; Potency, µM (highest dose often 76.6 µM), actives largely listed as activators;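 also: plate controls were DMSO vehicle for no effect and reference control for full effect; nearly all actives have a fitted effect of over 55% in size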
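Quantitative HTS measuring growth restoration of FUS-toxic yeast. Galactose-induced cells (OD 0.005) were exposed 24hr at 30C to compounds at several concentrations, then absorbance at 600 nm was recorded.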
uPA surface inh: cell surface uPA generation inhibition; cell surface uPA generation assay, qHTS; Potency, µM (top dose mostly 38.3 µM), for the others: at the highest dose activity change, negative = inhibition, most hits filed as inhibitors; 330,000 compounds, 0.31% hits; AID 540303; active = well fitted inhibition curve with a large enough effect; inconclusive = small, poorly fitted or top-dose-only effect; inactive = no such curve, though single readings can be large or run the other way; tested in mouse RAW 264.7 cells; also: % is scaled to controls: 0 for no effect and ±100 for the full control effect; nearly all actives have a fitted effect of over 55% in size
TDP-43 yeast inh: rescues yeast growth from TDP-43 toxicity | TDP-43 expressing yeast growth rescue, BacTiter-Glo, 24 h | Potency, µM (top dose mostly 46.1 µM), for the others: at the highest dose growth rescue (activation), usual class: activators | 410,000 compounds, 1.8% hits | AID 652104; also: % of control where 0% means no effect; nearly all actives have a fitted effect of over 50% in size
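Yeast cells expressing TDP-43 under galactose induction are exposed to compounds for 24 hr at 30 deg C. BacTiter-Glo luminescence measures growth, so protective compounds score as activators.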
Chronic BCR inh: blocks chronic active B-cell receptor signaling. ABC-DLBCL IkBa-CBG/CBR reporter, luminescence ratio, 4 h. Potency, µM (titrated, usually from 46.1 µM), for the others: at the highest dose activity change, negative = inhibition, hits mostly inhibitors. 340,000 compounds, 0.05% hits; active = well fitted inhibition curve with a large enough effect in the signal ratio, with a control signal flat, not every such curve was filed as active; inconclusive = small, poorly fitted or top-dose-only effect, or effect the other way, or a change in a side signal; the % refers to the signal ratio;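 also: plate controls were basal doxycycline-induced cells for no effect and cells given 10 µM MG132 for full effect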
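TMD8 ABC-DLBCL cells carrying doxycycline-inducible green luciferase fused to IkappaBalpha plus unfused red luciferase were exposed to compounds (up to 46 uM) for 4 hrs at 37C. Activity came from the overlap-corrected green/red luminescence ratio.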
An asterisk follows results filed as active; i = inactive; u = inconclusive; x = not tested or not shown; [ ] = remark or other dose. Most compounds without a hit are left out; they make up all but 2.3% or so of the library. Unless noted, calls follow the shape of the dose curve; as a rule, active = well fitted curve in the direction sought with a large enough effect; inconclusive = small, poorly fitted or top-dose-only effect, or another doubt; inactive = no such curve, though single readings can be large; an effect the other way counts as inactive or inconclusive. Potency is read from the fitted curve at half-maximal effect.

SMILES	Abeta rescue	aSyn rescue	FUS yeast rescue	uPA surface inh	TDP-43 yeast inh	Chronic BCR inh
CN(CC1CCCCO1)C(=O)c1cc(COc2ccc(F)cc2Cl)on1 (stereo unspecified)	i	-0.9%	x	16.9%	0.0%	1.5%
O=C(Cc1ccc(S(=O)(=O)N2CCOCC2)s1)N1CCN(S(=O)(=O)c2ccccc2[N+](=O)[O-])CC1	i	0.4%	22.4µM*	0.5%	3.3%	x
CCCN1CCOC(CC(=O)Nc2ccc([N+](=O)[O-])cc2)C1=O (stereo unspecified)	i	2.7%	i	-0.5%	20µM*	3.8%
CCOc1ccccc1CNC(=O)c1ccc(Sc2ccc(Cl)cc2)c(NC(C)=O)c1	i	4.1%	x	3.2%	12.6µM*	-1.7%
Cc1ccccc1CC1C(=O)Nc2ccc(Br)cc21 (stereo unspecified)	u	x	i	x	12.6µM*	x
O=S(=O)(c1ccc(Cl)cc1)N1CCC(O)(c2cccnc2)CC1	i	1.6%	i	-2.0%	-1.2%	-1.0%
O=C(C=Cc1ccccc1)Nc1ccccc1	i	-27.9%	i	-6.9%	-20.2%	x
COc1ccc(C(=O)c2cnc3ccccc3c2-c2ccccc2)cc1	i	13.5%	i	-5.3%	35.5µM*	-5.5%
O=C(c1cccs1)N1CCN(c2cc(Cl)ccc2Cl)CC1	i	-11.8%	i	-2.9%	22.4µM*	-0.9%
COc1cc2c(cc1OC)C(C)N(C(=O)c1c(C)noc1C)CC2 (stereo unspecified)	i	6.9%	i	5.01µM*	11.6%	u
Cc1ccc(C(=O)NNC(=O)C(C)Oc2ccccc2F)cc1S(=O)(=O)N1CCOCC1 (stereo unspecified)	i	-5.2%	i	-10.0%	-5.5%	7.9%
CCc1nn(CCCC(=O)N2CCN(c3cccc(OC)c3)CC2)c(=O)c2cc3occc3n12	i	x	i	x	4.9%	x
CC(NC(=O)COc1ccc(/C=N/NS(=O)(=O)c2ccccc2)cc1)c1ccccc1 (stereo unspecified)	i	-2.2%	i	6.5%	-7.3%	-0.6%
O=C(NC(=S)Nc1ccc(S(=O)(=O)N2CCCCC2)cc1)c1ccccc1	i[9.22 µM]	-2.1%	i	-0.4%	-6.4%	-13.9%
COc1ccc([C@H]2CC(=O)C=C(c3ccc4[nH]ccc4c3)C2)cc1OC	i	1.9%	u	-10.9%	22.4µM*	u
O=C1CC(c2cccc(Cl)c2)c2cc3c(cc2N1)CCC3 (stereo unspecified)	i	3.98µM*	i	u	-0.7%	u
O=C(CCCn1cnc([N+](=O)[O-])n1)Nc1cc(Cl)ccc1O	i	0.0%	i	-0.5%	-2.3%	-13.0%
O=C(Nc1nccs1)Oc1ccccc1	i	-0.8%	i	0.2%	8.3%	-0.4%
CCc1ccc(C(=O)c2cn(CC(=O)Nc3cc(OC)ccc3OC)c3nc(C)ccc3c2=O)cc1	i	x	35.5µM*	x	-26.3%	x
O=C(O)C1C2C=CC(C3CC23)C1C(=O)O (stereo unspecified)	i	6.6%	i	-1.1%	14.1µM*	u
Cc1cccc(NC(=O)C(=O)NCC(c2ccc3c(c2)OCO3)N2CCN(C)CC2)c1C (stereo unspecified)	i	x	i	x	2.9%	x
Clc1ccc(-c2nc3c4cnn(-c5ccccc5Br)c4ncn3n2)c(Cl)c1	i	x	i	x	u	x
Cc1ccccc1-n1c(SCC(=O)Nc2ccc(Cl)cc2F)nnc1-c1cc2occc2n1C	i	x	i	x	12.6%	x
COc1ccc(-c2nnc3n2N=C(C)CS3)cc1	i	-11.2%	i	2.4%	14.0%	5.3%
CCOC(=O)c1sc(Nc2ccccc2)nc1C	i	4.5%	i	-11.6%	u	-18.6%
Cc1cc(C)cc(OCC(=O)N2CCC(c3nc4ccccc4o3)CC2)c1	i	x	i	x	22.4µM*	x

High-throughput results as filed in PubChem BioAssay.
